FLuc counter = qHTS profiling assay for firefly luciferase inhibitor/activator using purifed enzyme and Km concentrations of substrates (counterscreen for miR-21 project). purified FLuc, Km substrates, luminescence inhibition. Potency, µM (series often up to 57.5 µM), hits mostly inhibitors. Luciferin 4-monooxygenase (Photinus pyralis), P08659. actives 6.9% (n = 360,000); further: nearly all actives have a fitted effect of over 55% in size
Target sequence (P08659 whole entry, looked up): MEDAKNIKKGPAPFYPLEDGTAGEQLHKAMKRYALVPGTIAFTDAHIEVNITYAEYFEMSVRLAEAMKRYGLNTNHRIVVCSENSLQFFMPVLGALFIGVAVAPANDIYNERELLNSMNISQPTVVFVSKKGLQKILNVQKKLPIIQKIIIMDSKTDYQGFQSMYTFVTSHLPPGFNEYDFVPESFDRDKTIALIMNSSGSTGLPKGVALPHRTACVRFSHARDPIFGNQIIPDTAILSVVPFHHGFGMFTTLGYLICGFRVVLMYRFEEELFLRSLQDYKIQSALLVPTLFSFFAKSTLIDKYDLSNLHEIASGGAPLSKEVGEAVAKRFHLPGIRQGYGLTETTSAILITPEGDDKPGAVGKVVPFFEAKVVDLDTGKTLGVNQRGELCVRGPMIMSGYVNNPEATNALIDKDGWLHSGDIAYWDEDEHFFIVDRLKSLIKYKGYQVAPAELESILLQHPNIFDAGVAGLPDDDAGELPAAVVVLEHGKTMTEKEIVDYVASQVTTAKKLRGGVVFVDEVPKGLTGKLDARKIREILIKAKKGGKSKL
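Biochemical qHTS of compounds, final roughly 60 µM downward over six points, against 10 nM purified firefly luciferase using Km concentrations of substrates (10 uM D-luciferin, 10 uM ATP) in Tris acetate pH 7.5 buffer; luminescence output.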
NPC1 prom act = qHTS Assay for NPC1 Promoter Activators; Huh7 NPC1 promoter luciferase reporter, 24 h; Potency, µM (series often up to 9.22 µM), most hits filed as activators; actives 2.4% (n = 320,000); AID 485313, 2010; further: nearly all actives have a fitted effect of over 60% in size
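NPC1 promoter–luciferase Huh7 cells; 24 h compound; luminescence.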
SMN2 splice enh = qHTS Assay for Enhancers of SMN2 Splice Variant Expression; HEK293 SMN2-luciferase splicing reporter, luminescence, 30-36 h; actives 2.8% (n = 210,000); Potency, µM (series often up to 46.1 µM), usual class: activators; further: nearly all actives have a fitted effect of over 55% in size
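HEK293 cells carry an SMN2 minigene-luciferase reporter in which exon 7 inclusion puts luciferase in frame. Cells were seeded at 2000 cells/well, attached for 10-12 hours, then exposed to compounds for 30-36 hours at 37C before ONE-Glo luminescence.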
ELG1 genotox = qHTS screen for small molecules that induce genotoxicity in human embryonic kidney (HEK293T) cells expressing luciferase-tagged ELG1 | actives 1.3% (n = 330,000) | HEK293T ELG1-luciferase reporter, luminescence, 16 h | Potency, µM (highest dose often 46 µM), usual class: activators | AID 504466, 2011; further: nearly all actives have a fitted effect of over 60% in size
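ELG1-luciferase HEK293T cells, 2,000/well; compound pinned in; 16 hr, 37 °C, 5% CO2; ONE-Glo, 30 min RT; luminescence on CCD imager.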
Luc counter = Counterscreen for Luciferase (Kinase-Glo TM) Inhibition | Potency, µM (series often up to 38.3 µM), hits mostly inhibitors | AID 1379, 2008 | actives 0.28% (n = 200,000) | Kinase-Glo luciferase, ATP luminescence, 8 min; further: nearly all actives have a fitted effect of over 60% in size
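Substrate mix (final 50 mM imidazole pH 7.2, 50 mM KCl, 7 mM MgCl2, 10 uM ATP, 0.01% Tween 20, 0.05% BSA) plus pin-tool compound, then Kinase-Glo detection mix; 8 min ambient, luminescence read.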
Rab9 prom act = qHTS Assay for Rab9 Promoter Activators. Potency, µM (top dose mostly 9.22 µM), hits mostly activators. AID 485297, 2010. Huh7 Rab9 promoter-luciferase reporter, luminescence, 24 h. actives 2.8% (n = 320,000); further: nearly all actives have a fitted effect of over 60% in size
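Luminescence read-out: Huh7 cells stably expressing Rab9-luciferase, treated 24 h with compound at 37 °C, then lysed with luciferase reagent for 10 min at ambient before reading.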
Of the large screens only hits and unclear results are named; the others gave an inactive call. This is a sample that favours compounds with a hit; in the whole collection about 7.3% have one here. The call rests on the fitted dose curve; in most records, active means well fitted curve in the direction sought with a large enough effect; inconclusive means small, poorly fitted or top-dose-only effect, or another doubt; inactive means no such curve, though single readings can be large; an effect the other way counts as inactive or inconclusive.

Cc1[nH]nc(Nc2ccccc2)c1[N+](=O)[O-]	FLuc counter inconclusive
O=c1cc(-c2ccccc2O)oc2cc(O)ccc12	SMN2 splice enh 25.1µM (no result: FLuc counter, NPC1 prom act, ELG1 genotox, Rab9 prom act)
CCOc1ccc(CCNC(=O)c2ccc3c(c2)c(C)c(C)n3C)cc1	none (no result: NPC1 prom act, SMN2 splice enh, ELG1 genotox, Luc counter, Rab9 prom act)
COCCN1CCc2nc(SCC(=O)Nc3ccc(C)c(Cl)c3)[nH]c(=O)c2C1	none (no result: NPC1 prom act, SMN2 splice enh, ELG1 genotox, Luc counter, Rab9 prom act)
O=C(CNC(=O)c1ccco1)Nc1ccc(N2CCCCCC2)cc1	FLuc counter 17µM, ELG1 genotox inconclusive (no result: SMN2 splice enh, Luc counter)
CCc1nnc(NC(=O)Nc2ccc(OC)cc2)s1	FLuc counter 17µM, NPC1 prom act inconclusive, ELG1 genotox inconclusive, Rab9 prom act inconclusive
NS(=O)(=O)c1ccc(NC2=CC(=O)C(=O)c3ccccc32)cc1	none (no result: SMN2 splice enh, Luc counter)
C=CCc1c(C)nc(-c2ccccc2)nc1N/N=C(\C)c1ccccc1	FLuc counter 17µM
CSc1ccc(C2c3c(-c4ccccc4O)n[nH]c3C(=O)N2Cc2ccncc2)cc1 (centres undefined)	FLuc counter inconclusive (no result: NPC1 prom act, ELG1 genotox, Luc counter, Rab9 prom act)
O=C(Nc1ccccc1N1CCOCC1)c1ccc2ccccc2n1	FLuc counter 7.57µM
COc1cc(NC(=O)c2cc(-c3cccc(OC)c3)n[nH]2)cc(OC)c1	FLuc counter 12µM (no result: NPC1 prom act, SMN2 splice enh, ELG1 genotox, Luc counter, Rab9 prom act)
O=C(CCCN1C(=O)/C(=C/c2ccccc2Cl)SC1=S)NNC(=O)c1ccncc1	FLuc counter 15.1µM (no result: SMN2 splice enh, Luc counter)
N=C(N)SCCN1CCCCC1	none (no result: FLuc counter, NPC1 prom act, ELG1 genotox, Rab9 prom act)
Nc1ccc(Cl)c(-c2nc3ncccc3o2)c1	FLuc counter inconclusive, SMN2 splice enh inconclusive
Nc1cc(C(=O)OCC(=O)N2CCOCC2)ccc1Cl	FLuc counter inconclusive, ELG1 genotox inconclusive, Rab9 prom act inconclusive (no result: SMN2 splice enh, Luc counter)
O=C(CCCN1C(=O)/C(=C\c2ccccc2)SC1=S)Nc1ccc(C(=O)O)cc1	FLuc counter 16.9µM (no result: SMN2 splice enh, Luc counter)
CCOC(=O)Cc1ccc(NC(=O)N2CCC(CN3CCCCCC3)CC2)cc1	none (no result: NPC1 prom act, SMN2 splice enh, ELG1 genotox, Luc counter, Rab9 prom act)
O=C1C2=C(Nc3cc([N+](=O)[O-])ccc3N2)O[C@@H]1c1c[nH]c2ccc(COc3ccccc3)cc12	none (no result: FLuc counter, NPC1 prom act, ELG1 genotox, Rab9 prom act)
O=C(O)c1ccccc1Nc1ccc(OC(F)F)cc1	FLuc counter 21µM
Cc1ccc(NC(=O)c2cc(-c3ccccc3)n[nH]2)cc1	FLuc counter inconclusive (no result: SMN2 splice enh, Luc counter)
CCOC(=O)C1=C(C)N(CC(C)C)C(=O)/C1=C\c1ccc(OCC(=O)Nc2ccccc2)cc1	none
Cc1cc(N/N=C/c2ccc(O)cc2)c2cccc(C)c2n1	FLuc counter inconclusive (no result: SMN2 splice enh, Luc counter)
COc1ccc(Cl)cc1NC(=O)CSc1cn(CC(=O)N2CCCCCC2)c2ccccc12	none (no result: NPC1 prom act, SMN2 splice enh, ELG1 genotox, Luc counter, Rab9 prom act)
COc1ccccc1NC(=O)C1=C(C)Nc2nc3ccccc3n2C1c1ccccc1Cl (centres undefined)	none (no result: NPC1 prom act, ELG1 genotox, Luc counter, Rab9 prom act)
COc1cc(OC)cc(-c2nc(-c3cccc(C)c3)no2)c1	FLuc counter inconclusive (no result: NPC1 prom act, ELG1 genotox, Luc counter, Rab9 prom act)
COc1ccc(NC(=O)n2ncc3c(C)cccc32)cc1OC	FLuc counter 1.9µM, NPC1 prom act 2.24µM, ELG1 genotox inconclusive, Rab9 prom act 3.16µM (no result: SMN2 splice enh, Luc counter)
CC(=O)c1cccc(NC(=O)Nc2ccc3c(c2)CCC3)c1	FLuc counter 2.4µM, NPC1 prom act inconclusive, Rab9 prom act inconclusive (no result: SMN2 splice enh, Luc counter)
COc1cccc(C(=O)Nc2c(F)cccc2F)c1	none (no result: SMN2 splice enh, Luc counter)
Cc1ccc(-n2c(SCC(N)=O)nc3c(oc4ccccc43)c2=O)cc1C	none (no result: NPC1 prom act, ELG1 genotox, Luc counter, Rab9 prom act)
CCN(CC)CCN(C(=O)c1cc2c(ccc3ccccc32)oc1=O)c1nc2cc3c(cc2s1)OCCO3	ELG1 genotox 18µM (no result: SMN2 splice enh, Luc counter)
CCn1cc(S(=O)(=O)c2cccc(Cl)c2)c(=O)c2cc(F)c(N3CCN(C)CC3)cc21	none (no result: NPC1 prom act, SMN2 splice enh, ELG1 genotox, Luc counter, Rab9 prom act)

Compound activity from PubChem.
